Some test systems named below: NCI-H23 lung; NCI-H226 lung; NCI-H322M lung; HOP-62 NSCLC; NCI-H460 lung; HOP-92 NSCLC; NCI-H522 lung; A549/ATCC NSCLC; 786-0 renal; COLO 205 colon; DU-145 prostate; K-562 leukemia; MALME-3M melanoma; MDA-MB-231 breast; RXF 393 renal; SF-268 CNS; SF-295 CNS; SF-539 CNS; UACC-257 melanoma; M14 melanoma.
Common to all, as to experiment: NCI-60 one-dose screen, 48 h (100 = growth as untreated, 0 = no growth, -100 = all killed)
Holding throughout (settings): 10 µM unless noted

The panel holds about 83,000 compounds, 20% with a hit somewhere; the sample as a whole holds those more often.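 Cell lines were cultured in 96-well plates, exposed to a single compound concentration, and assessed for percent growth 48 hours later.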 A number with no mark means an inactive call. Active and inactive are the calls of the source. How the source made its calls: active means growth percent below 10; inactive means the rest.

Take `COC(=O)C(Cc1ccccc1)n1cc(COc2nc(Cl)nc(Nc3ccc(Cl)cc3)n2)nn1` (stereo not given): the growth was 92.5% with NCI-H23 lung; 99.8% in the test with NCI-H226 lung; 95.3% in the test on NCI-H322M lung; 95% in the test on HOP-62 NSCLC; 101% with NCI-H460 lung; 105% with HOP-92 NSCLC. For the same compound, the growth is 88.2% with NCI-H522 lung; 102% with A549/ATCC NSCLC; 98.9% with 786-0 renal; 117% in the test with COLO 205 colon; 81.5% with DU-145 prostate; 90.6% with K-562 leukemia. Besides, the growth was 89.4% with MALME-3M melanoma; 94% in the test with MDA-MB-231 breast; 101% with RXF 393 renal; 97.8% with SF-268 CNS; 101% in the test with SF-295 CNS; 97.4% in the test with SF-539 CNS. The growth with UACC-257 melanoma was 94.7%; in the test on M14 melanoma, 91.5%.

In the case of `CCc1nnc(NC(=O)c2ccoc2COc2ccccc2)s1`, the growth in the test on NCI-H23 lung is 57.9%; in the test with NCI-H226 lung it was 74.3%; in the test with NCI-H322M lung, 86.9%; with HOP-62 NSCLC it was 56.3%; with NCI-H460 lung it was 27%; with HOP-92 NSCLC, 74.8%. Besides, the growth in the test with NCI-H522 lung is 38.6%; in the test on A549/ATCC NSCLC, 62.1%; in the test on 786-0 renal, 72.2%; in the test on COLO 205 colon it was 44.2%; with DU-145 prostate, 75.4%; in the test with K-562 leukemia, 12.3%. Besides, the growth in the test on MALME-3M melanoma is 47.5%; in the test on MDA-MB-231 breast it was 55.9%; in the test with RXF 393 renal, 54.2%; in the test with SF-268 CNS, 66.7%; with SF-295 CNS it was 36.1%; with SF-539 CNS, 43.5%. The growth in the test with UACC-257 melanoma is 76.9%; in the test with M14 melanoma it was 11.7%.

As to `CN(C)c1ccc(-c2ccc(-c3ccc(C(=N)N)c(F)c3)s2)cc1`, the growth was -67.1% (active) with NCI-H23 lung; -60.1% (active) in the test with NCI-H226 lung; 0.0772% (active) in the test with NCI-H322M lung; -75.2% (active) in the test with HOP-62 NSCLC; -77.5% (active) with NCI-H460 lung; -79.4% (active) in the test with HOP-92 NSCLC. Moreover, the growth is -61.4% (active) with NCI-H522 lung; -83.2% (active) in the test on A549/ATCC NSCLC; -93.7% (active) with 786-0 renal; -74.7% (active) in the test with COLO 205 colon; -93.7% (active) with DU-145 prostate; -34.3% (active) in the test on K-562 leukemia. Also, the growth in the test on MALME-3M melanoma is 71.3%; in the test on MDA-MB-231 breast, -78.4% (active); in the test on RXF 393 renal it was -83.2% (active); in the test with SF-268 CNS, -56.9% (active); in the test on SF-295 CNS it was -88.1% (active); in the test on SF-539 CNS, -93% (active). Besides, the growth with UACC-257 melanoma is 111%; in the test on M14 melanoma it was 97.5%.

Take `Cc1cc(N(CCCNc2ccnc3cc(Cl)ccc23)Cc2ccco2)nc(N2CCN(C)CC2)n1`: the growth in the test with NCI-H23 lung was 66%; in the test on NCI-H226 lung, 88.3%; in the test on NCI-H322M lung, 64.2%; in the test with HOP-62 NSCLC it was 48.2%; in the test on NCI-H460 lung, 28.4%; in the test with HOP-92 NSCLC, 79.9%. Moreover, the growth in the test with NCI-H522 lung is 82.1%; in the test on A549/ATCC NSCLC, 45%; in the test with 786-0 renal it was 59%; with COLO 205 colon, -21.2% (active); in the test on DU-145 prostate, 55.6%; with K-562 leukemia it was 12.9%. Further, the growth was -49.6% (active) in the test on MALME-3M melanoma; 14.4% in the test on MDA-MB-231 breast; 35.9% in the test on RXF 393 renal; 56.1% with SF-268 CNS; 57.1% in the test on SF-295 CNS; -62.9% (active) with SF-539 CNS. Moreover, the growth with UACC-257 melanoma was -63.2% (active); with M14 melanoma, -82.5% (active).

`COc1cc(-c2cc3ncccc3c3nc(N)c4cccnc4c23)cc(OC)c1OC`: the growth in the test with NCI-H23 lung is 24.5%; in the test on NCI-H226 lung it was 38.7%; in the test with NCI-H322M lung it was 44.3%; in the test with HOP-62 NSCLC, 27.3%; with NCI-H460 lung, 3.55% (active); in the test on HOP-92 NSCLC it was 41.2%. Moreover, the growth is 17.4% in the test with NCI-H522 lung; 12.7% with A549/ATCC NSCLC; 12.9% in the test with 786-0 renal; -15.6% (active) in the test on COLO 205 colon; 2.16% (active) in the test on DU-145 prostate; 16.3% with K-562 leukemia. Also, the growth is 50.9% in the test on MALME-3M melanoma; 36.5% in the test on MDA-MB-231 breast; 10.9% in the test on RXF 393 renal; 29.6% in the test on SF-268 CNS; 12.4% with SF-295 CNS; -1.92% (active) with SF-539 CNS. The growth with UACC-257 melanoma is 44.3%; in the test with M14 melanoma it was 4.68% (active).

Take `O=[N+]([O-])c1cc(S(=O)(=O)c2ccc(F)c([N+](=O)[O-])c2)ccc1F`: the growth was 103% with NCI-H23 lung; 109% in the test with NCI-H226 lung; 110% with NCI-H322M lung; 121% with HOP-62 NSCLC; 99.3% in the test on NCI-H460 lung; 88.6% in the test with HOP-92 NSCLC. Also, the growth in the test on NCI-H522 lung was 89%; with A549/ATCC NSCLC, 102%; with 786-0 renal, 100%; in the test with COLO 205 colon it was 83%; with DU-145 prostate it was 98.1%; in the test on K-562 leukemia, 40.4%. Further, the growth in the test with MALME-3M melanoma was 132%; in the test on MDA-MB-231 breast, 103%; in the test on RXF 393 renal, 82.9%; in the test on SF-268 CNS, 108%; with SF-295 CNS, 111%; in the test on SF-539 CNS it was 109%. Besides, the growth in the test on UACC-257 melanoma is 75.4%; in the test on M14 melanoma, 81.7%.

In the case of `Cc1cc(N2CCCCC2)nc(N(CCCNc2ccnc3cc(Cl)ccc23)Cc2ccco2)n1`, the growth was 21.4% in the test with NCI-H23 lung; 57.1% in the test on NCI-H226 lung; 19.6% in the test on NCI-H322M lung; 8.53% (active) with HOP-62 NSCLC; 10.7% with NCI-H460 lung; -6.02% (active) with HOP-92 NSCLC. Also, the growth is 49.9% in the test on NCI-H522 lung; 18.4% in the test on A549/ATCC NSCLC; 24.2% in the test with 786-0 renal; -35.3% (active) in the test on COLO 205 colon; 39% with DU-145 prostate; 3.78% (active) in the test with K-562 leukemia. The growth in the test on MALME-3M melanoma is -5.59% (active); in the test with MDA-MB-231 breast, 21.8%; with RXF 393 renal it was 19.6%; in the test with SF-268 CNS, 44%; in the test on SF-295 CNS, 20.3%; in the test with SF-539 CNS, -36.5% (active). Also, the growth in the test on UACC-257 melanoma is 49.4%; with M14 melanoma, -74.4% (active).

Values taken from PubChem BioAssay (NCI).
